TDP1 cell noCPT: qHTS for Inhibitors of human tyrosyl-DNA phosphodiesterase 1 (TDP1): qHTS in cells in absence of CPT; DT40 Tdp1-/- hTDP1 cells, no CPT, ATP luminescence, 48 h; Potency, µM (series often up to 46.2 µM), inactives show at the top dose activity change, negative = growth inhibition, usual class: inhibitors; 15% of 420,000 active; AID 686978, 2013; further: potency means the concentration at half of the fitted maximal effect; nearly all actives have a fitted effect of over 55% in size
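Chicken DT40 Tdp1-/- cells stably complemented with human TDP1 were seeded at 400 cells/well with DMSO in place of 20 nM camptothecin. After compound pinning, cells grew at least 48 hr at 37 °C; viability read by CellTiter-Glo luminescence.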
VP16 counter: Gal4-VP16 reporter inhibition counter-screen; Drosophila S2 Gal4-VP16 UAS-luciferase, luminescence, 20 h; Potency, µM (top dose mostly 53.6 µM), for inactives: top-dose activity, negative = inhibition, actives largely listed as inhibitors; 3.5% of 310,000 active; AID 2546;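 further: Gal4-VP16 expression switched on by copper sulfate through the metallothionein promoter; potency means the concentration at half of the fitted maximal effect; nearly all actives have a fitted effect of over 50% in size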
ELG1 DNA repair: blocks ELG1-dependent DNA repair in HEK293T cells. HEK293T ELG1-luciferase reporter, luminescence, 16 h; DNA damage induced by 5-fluorouridine. Potency, µM (series often up to 46.1 µM), for the others: at the highest dose activity change, negative = inhibition, actives largely listed as inhibitors. 2.3% of 330,000 active. AID 504467; further: potency means the concentration at half of the fitted maximal effect; nearly all actives have a fitted effect of over 55% in size
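HEK293T cells expressing luciferase-tagged ELG1 (2,000/well) received 5-Fluorouridine plus compound or DMSO for 16 hr at 37 °C. Luciferase was read by ONE-Glo luminescence after 30 min at room temperature.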
DT40 TDP1 CPT: growth inhibition of DT40 Tdp1-/-;hTDP1 cells with camptothecin (screen for TDP1 inhibitors); Potency, µM (doses to about 46.2 µM), for the others: at the highest dose activity change, negative = growth inhibition, hits mostly inhibitors; AID 686979; chicken DT40 Tdp1-/-;hTDP1 cells + 20 nM CPT, ATP luminescence, 48 h; 12% of 420,000 active; further: potency means the concentration at half of the fitted maximal effect; nearly all actives have a fitted effect of over 55% in size
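Cell growth measured by CellTiter-Glo luminescence after a minimum 48 h, 37 C compound exposure with 20 nM CPT in Tdp1-knockout DT40 cells stably expressing hTDP1, seeded 400/well; qHTS titration format.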
RORgamma inh: inhibitors of mouse ROR gamma transcriptional activity. P51450. Drosophila S2 Gal4-RORgamma UAS-luciferase reporter, 20 h. Potency, µM (titrated, usually from 53.6 µM), for inactives: at the highest dose activity change, negative = inhibition, actives largely listed as inhibitors. 5.4% of 310,000 active. AID 2551; further: potency means the concentration at half of the fitted maximal effect; nearly all actives have a fitted effect of over 60% in size
Target sequence (P51450 whole entry, looked up, the tested form may be a part): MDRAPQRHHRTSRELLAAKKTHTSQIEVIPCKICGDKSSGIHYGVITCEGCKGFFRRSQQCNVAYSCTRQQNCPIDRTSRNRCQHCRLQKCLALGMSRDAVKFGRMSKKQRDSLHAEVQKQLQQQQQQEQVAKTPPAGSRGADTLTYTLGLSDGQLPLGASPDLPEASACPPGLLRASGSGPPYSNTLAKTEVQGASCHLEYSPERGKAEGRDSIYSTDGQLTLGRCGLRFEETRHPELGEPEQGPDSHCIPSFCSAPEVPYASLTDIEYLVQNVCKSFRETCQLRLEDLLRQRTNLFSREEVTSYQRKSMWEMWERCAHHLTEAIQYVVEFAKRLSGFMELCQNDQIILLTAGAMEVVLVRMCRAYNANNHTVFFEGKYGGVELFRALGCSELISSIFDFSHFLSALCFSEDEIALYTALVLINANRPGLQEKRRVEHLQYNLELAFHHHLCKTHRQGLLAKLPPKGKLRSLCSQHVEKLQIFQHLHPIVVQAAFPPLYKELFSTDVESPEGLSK
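Drosophila S2 cells stably expressing Gal4-DBD/mouse RORγ fusion under metallothionein promoter plus UAS-luciferase; compound 1 h, then 700 uM CuSO4 induction for 20 h at ambient temperature; inhibition read as reduced luminescence.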
IL1B secr inh: blocks inflammasome-driven IL-1 beta release; THP-1 LPS/ATP IL-1B secretion, AlphaLISA, 16 h; stronger effect = lower value; activity change, % at 57.5 µM; 4.7% of 360,000 active; in the data active means activity change below about -50%; inconclusive means mostly about -30% to -49%
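THP-1 cells pretreated 1 hr with compounds (up to 57.5 uM final), then stimulated with LPS (250 ng/mL final) plus ATP (1.25 mM final); secreted IL-1B measured by AlphaLISA after 16 hr, decreased signal indicating inhibition.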
* = called active by the depositor; ! = not confirmed by another sample; [ ] = remark or other dose. An excerpt weighted towards active compounds, which were near 21% of everything screened. Unless noted, the call rests on the fitted dose curve; in most records, active means well fitted curve in the direction sought with a large enough effect; inconclusive means small, poorly fitted or top-dose-only effect, or another doubt; inactive means no such curve, though single readings can be large; an effect the other way counts as inactive or inconclusive. On the % scale 0 is the no-effect control and ±100 the full control effect.

How did Cc1cccc(N(C)c2ccc3cc(S(=O)(=O)N4CCCC4)ccc3n2)c1 do in these assays?
TDP1 cell noCPT: 16µM*; VP16 counter: -17%; ELG1 DNA repair: -27%; DT40 TDP1 CPT: 16µM*!; RORgamma inh: -29%; IL1B secr inh: -12

What do the screens show for `Cc1ccc(C)c(N2CCN(S(=O)(=O)c3ccc4c(c3)CCCN4C(=O)C3CCC3)CC2)c1`?
TDP1 cell noCPT: 18µM*; DT40 TDP1 CPT: 16µM*

Results for O=C(c1ccccc1)N1CCc2cc(CNS(=O)(=O)c3ccc(Cl)s3)ccc21 ?
TDP1 cell noCPT: 16µM*; DT40 TDP1 CPT: inconclusive

What do the screens show for `C=C(C)[C@@H]1CC=C(CN2CCC(N3CCC(C(=O)N4CCCC4)CC3)CC2)CC1`?
TDP1 cell noCPT: 21µM*; VP16 counter: inconclusive; ELG1 DNA repair: inconclusive; DT40 TDP1 CPT: 21µM*; RORgamma inh: inconclusive; IL1B secr inh: -62*

How did Cc1ccccc1OCC(=O)NNC(=O)CCN1C(=O)c2ccccc2C1=O do in these assays?
TDP1 cell noCPT: -5%; VP16 counter: -10%; ELG1 DNA repair: -14%; DT40 TDP1 CPT: 23%; RORgamma inh: -7%; IL1B secr inh: 31

What do the screens show for `CCN(CCCNC(=O)c1ccc(Sc2ccc(Cl)cc2)c(NC(C)=O)c1)c1ccccc1`?
TDP1 cell noCPT: 23µM*; DT40 TDP1 CPT: inconclusive

Results for CCCCCC(=O)N1C[C@@H](O)[C@H](n2cc(-c3ccc(F)cc3)nn2)C[C@@H]1c1ccc(Cl)cc1 ?
TDP1 cell noCPT: 15µM*; DT40 TDP1 CPT: 16µM*; IL1B secr inh: -56*

How did Cc1ccc(Cc2nc3ccccc3nc2SCC(=O)N2CCCCC2C)cc1 (centres undefined) do in these assays?
TDP1 cell noCPT: 23µM*; DT40 TDP1 CPT: 15µM*

What do the screens show for `O=C(Nc1ccccc1O)c1cccc(S(=O)(=O)Nc2ccccc2O)c1`?
TDP1 cell noCPT: inconclusive; DT40 TDP1 CPT: -6%; IL1B secr inh: -8

How did CCOc1ccc(C(c2c(O)cc(C)n(CCOC)c2=O)N2CCN(c3ccccc3F)CC2)cc1 (centres undefined) do in these assays?
TDP1 cell noCPT: -30%; DT40 TDP1 CPT: -18%

Results for CCCn1cc(SCC(=O)Nc2nnc(C)s2)c2ccccc21 ?
TDP1 cell noCPT: inconclusive; VP16 counter: -2%; ELG1 DNA repair: -13%; DT40 TDP1 CPT: inconclusive; RORgamma inh: inconclusive; IL1B secr inh: 37

Results for O=[N+]([O-])c1ccc(-n2nnnc2-c2ccccc2)c([N+](=O)[O-])c1 ?
TDP1 cell noCPT: 2.9µM*; VP16 counter: 5.6µM*; ELG1 DNA repair: inconclusive; DT40 TDP1 CPT: 3.7µM*; RORgamma inh: 4µM*; IL1B secr inh: -64*

How did O=C(c1ccoc1)N1CCC2(CC1)Oc1ccc(F)cc1C(=O)C21CC(c2ccccc2)=NO1 (centres undefined) do in these assays?
TDP1 cell noCPT: inconclusive; VP16 counter: -18%; ELG1 DNA repair: 0%; DT40 TDP1 CPT: inconclusive; RORgamma inh: -2%; IL1B secr inh: -20

What do the screens show for `Nc1c(-c2ccc(C(F)(F)F)cc2)nc2ncccn12`?
TDP1 cell noCPT: inconclusive; DT40 TDP1 CPT: -26%; IL1B secr inh: 5

How did CCOC(=O)c1ccc(S(=O)(=O)NNc2ccc(C(F)(F)F)cn2)cc1 do in these assays?
TDP1 cell noCPT: 20%; ELG1 DNA repair: inconclusive; DT40 TDP1 CPT: -19%; IL1B secr inh: 15

How did CCc1cccc(C)c1Nc1c(-c2ccc(SC)cc2)nc2sccn12 do in these assays?
TDP1 cell noCPT: 23µM*; DT40 TDP1 CPT: inconclusive

Source: PubChem BioAssay
